High-throughput results (PubChem BioAssay)
Pf Dd2 inh = Plasmodium falciparum Dd2 growth inhibition; P. falciparum Dd2 growth, SYBR Green, 72 h; 120,000 compounds, 4.3% hits; Potency, µM (series often up to 28.9 µM), usual class: inhibitors; active = well fitted inhibition curve with a large enough effect; note: nearly all actives have a fitted effect of over 65% in size
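Infected erythrocytes (Dd2, 0.3% parasitemia, 2.5% hematocrit final) are added to compound in RPMI-1640/Albumax II medium, grown 72 h at 37C in low oxygen, then lysed with saponin/Triton-X containing SYBR Green and read by fluorescence.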
Of the large screens only hits and unclear results are named; the others gave an inactive call. The sample as a whole holds a higher share of hits than the screen did.

CC(=O)C1=C(c2ccc(Cl)c(Cl)c2)N(C(C)=O)n2c(C)nnc2S1	Pf Dd2 inh 2.82µM
Clc1cccc(CN2CC[C@H](c3nc4ccccc4[nH]3)C2)c1	none
CC(C)CCNC(=O)c1cnc2n1CCN(Cc1ccc(C(C)C)cc1)CC2	none
CN1CCC(NC[C@H]2COCc3nc4cccnc4n32)CC1	none
COc1ccc(-c2nc(Cn3c(-c4ccc(F)cc4)nc(C)c(CCO)c3=O)c(C)o2)cc1	none
COc1cccc(Nc2ncc3c(n2)C(C)(C(=O)NCCN2CCOCC2)CC3)c1 (stereo not drawn)	none
O=C1CCN(CC2CC2)CCCC(c2nc(-c3cccnc3)no2)CCN1 (stereo not drawn)	none
O=C(CN1C(=O)NC2(CCOCC2)C1=O)Nc1ccccc1Cl	none
COc1cccc(-c2nn(C)c3sc(C(=O)NCc4ccc(C)cc4)cc23)c1	none
O=C1NCCC[C@@H]1NC(=O)[C@@H]1CN(C(=O)c2cccc(F)c2)CCN1C(=O)C1CCNCC1	none
CCOC(=O)c1ccc(NC(=O)Cc2noc3ccc(C)cc23)cc1	none
CC(C)(C)OC(=O)N1CCC(c2c(C(=O)NCc3ccccc3)cnn2-c2ccccc2)CC1	none
O=C(COc1ccccc1)N1CCC2(CC1)NC(=O)N(c1cccc(F)c1)N2	none
Cc1ccn2c(Nc3ccc4c(c3)OCO4)c(-c3ccc(O)cc3)nc2c1	Pf Dd2 inh 13µM
COc1ccccc1-c1nnc(C2CCN(S(=O)(=O)c3ccc(F)c(C)c3)CC2)o1	none
CCOC(=O)c1ccc(OCC2c3cc(OC)c(OC)cc3CCN2C(=O)c2ccc(S(=O)(=O)N3CCCC3)cc2)cc1 (stereo not drawn)	Pf Dd2 inh 11.2µM
O=C1Nc2ccccc2CC12CCN(Cc1ccccc1)CC2	Pf Dd2 inh 3.5µM
CN1CCC2(CCC1=O)CN(CC(=O)NCc1ccccn1)CCN2C (stereo not drawn)	none
CS(=O)(=O)N1CCCN(C(=O)C2CCCCC2)c2ccccc21	none
CCC(=O)N1Cc2ccccc2CC2(CCN(CC3CCNC3)C2)C1 (stereo not drawn)	none
C=CCn1ccn2cnc(-c3ccccc3)c2c1=O	none
CCCN(CCC)C(=O)C1CCN(c2ncnc3c2nc2n3CCCCC2)CC1	none
CC1(C)[C@H](Cc2cc(COc3ccccc3)on2)C[C@@H]1NC(=O)Nc1ccccc1	Pf Dd2 inh 10µM
COc1ccccc1C(=O)NC1CCN(c2cc(-c3ccc(F)cc3)[nH]n2)C1 (stereo not drawn)	none
CCOc1ccccc1CNC(=O)c1noc(-c2ccc(C)cc2)n1	none
Cc1sc2c(c1C)c(=O)n(Cc1ccccc1)c(=O)n2CC(=O)N(C)c1ccccc1	none
Cc1c(-c2ccc(Cl)cc2)c(=O)oc2ccc(OC(=O)N3CCOCC3)cc12	none
Cn1c([C@H]2CCN(Cc3ccccc3)C2)nc2ccccc21	none
Cc1nc(N2CCC(NC(=O)c3ccccn3)CC2)cc(C(F)(F)F)n1	none
CN1CC(=O)N(C2CCCNCC2)Cc2c1ncnc2N1CCC(O)CC1 (stereo not drawn)	none
O=C(c1ccccc1)N1CC2(CCCCN2Cc2cccnc2)Cc2ccccc21 (stereo not drawn)	Pf Dd2 inh 10µM
N#Cc1ccc(CN2CCCCC23Cc2ccccc2CNC3=O)cc1 (stereo not drawn)	none
COc1ccc(-c2[nH]ncc2C(=O)NCc2cccc(OC)c2)cc1	none
CN1CCc2nc3sc(C(=O)Nc4ccccc4OC(F)(F)F)c(N)c3cc2C1	none
OC1(CN2CCC(OCc3ccccn3)CC2)CNCCOC1 (stereo not drawn)	none
C=CCOC(=O)C1=C(C)N=C2SC=C(CC(=O)NCc3ccc(F)cc3)N2C1c1ccccc1C (stereo not drawn)	Pf Dd2 inh 3.2µM
COc1ccccc1C1=NOC(C(=O)NC(C)(C)C)C1 (stereo not drawn)	none
CN(C)C[C@H]1O[C@@H](CO)[C@@H](O)[C@H]1N1CCN(c2cccc(C(F)(F)F)c2)CC1	none
Cc1cc(=O)n(CC(=O)NCc2ccccc2Br)c(N2CCOCC2)n1	none
CN(C)c1nc(-c2ccncc2)nc2c1CCN(C(=O)c1[nH]ncc1Cl)C2	none
CNC(=O)c1ccc(CC2CCN(C(=O)C3CC3)CC2)cc1	none
COCCNC(=O)c1cnn(-c2ccc(C)cc2C)c1C1CCN(C(=O)OC(C)(C)C)CC1	none
CNC(=O)CCn1ncc2cc(OC3CCc4cccc(-c5cccnc5)c43)ccc21 (stereo not drawn)	none
CCOC(=O)c1c(NC(=O)CSc2cn(CCNC(=O)c3ccccc3OC)c3ccccc23)sc2c1CCC2	Pf Dd2 inh 11.2µM
O=C(c1ccccc1Cl)N1CCCC(c2nn(-c3cccc(Cl)c3)c(=O)[nH]2)C1 (stereo not drawn)	none
CC[C@@H]1[C@@H](NC(=O)Cc2csc(C(C)=O)c2)[C@@H]2CCO[C@H]12	none
Cc1ccc(C(=O)NC2CCN(c3cc(-c4cccs4)[nH]n3)C2)c(C)c1 (stereo not drawn)	none
CCOc1ccc(-c2nnc(Nc3ccc(S(N)(=O)=O)cc3)c3ccccc23)cc1	none
COc1cccc(CN2C(=O)OC3(CCN(Cc4ccc(F)cc4)CC3)C2(C)c2cccnc2)c1 (stereo not drawn)	Pf Dd2 inh 0.79µM
CCCCN(CCCC)CCCNC(=O)c1cc(-c2ccc(Cl)s2)nc2ccccc12	Pf Dd2 inh 5.6µM
CCS(=O)(=O)N(C1CC1)C1CCOC2(CCN(C(=O)c3ccc(F)cc3)CC2)C1 (stereo not drawn)	none
O=C(c1ccc2c(c1)N(Cc1ccc(Cl)cc1)C(=O)c1ccccc1S2=O)N1CCOCC1 (stereo not drawn)	none
CCCNC(=O)C1CCN(c2cc(C)nc3c(-c4ccc(OC)c(OC)c4)c(C)nn23)CC1	none
CC(=O)N1CCC(N2CC3(C2)C(=O)N(CCCN2CCCC2=O)C(=O)[C@@H]2C[C@@H](O)CN23)CC1	none
c1cc(Cn2ccc3c(N4CCOCC4)nc(-c4cn[nH]c4)cc32)ccn1	none
COc1ccc(CN2C(=O)COC[C@H]2C(=O)NCc2ccc(Cl)cc2)cc1OC	none
CCn1cc(S(=O)(=O)N2CCC(c3noc(-c4cnccn4)n3)C2)cn1 (stereo not drawn)	none
Cc1nonc1CC(=O)N1CCCC(c2nnc(Cn3cccn3)n2C)C1 (stereo not drawn)	none
COCC1CCN(C(=O)COc2ccc(NC(=O)C3CC3)cn2)CC1	none
Cn1ncc2c(C(=O)N3CCOCC3)cc(-c3ccc(Cl)nc3)nc21	none
CC1(c2ccccc2)N(Cc2ncccn2)C(=O)OC12CCN(Cc1cccc(OC(F)(F)F)c1)CC2 (stereo not drawn)	none
O=C(C1CCCN(c2nc3ncccc3o2)C1)N1CCN(c2ncccn2)CC1 (stereo not drawn)	none
Cc1ccc(CCNC(=O)Cn2c(-c3cccs3)cc3ccccc32)cc1	Pf Dd2 inh 13µM
O=C1CCN(C(=O)C2CCN(C(=O)COc3ccccc3)CC2)CCCCCCN1	none
COc1ccc(NC(=O)c2c(NC(=O)c3cccc(C)c3)sc3c2CCC3)cc1	none
CC(C)CN(Cc1cccnc1)C1CN(C(=O)Nc2ccccc2F)C1	none
COc1ccc(NC(=O)O[C@@H]2CO[C@H]3[C@@H]2OC[C@@H]3NC(=O)Nc2ccc(C(C)C)cc2)cc1	none
Cn1ccnc1CNC(=O)C[C@@H]1C[C@H]2O[C@H](CNC(=O)NC3CCC3)[C@@H](O)[C@H]2O1	none
